Results reported in PubChem BioAssay (NCATS).
Records with an inconclusive call do not appear. Where a call stands in place of a potency, no number is given. Calls of active or inactive are those of the source. Unless noted, calls follow the shape of the dose curve; as a rule, active = well fitted curve in the direction sought with a large enough effect; inconclusive = small, poorly fitted or top-dose-only effect, or another doubt; inactive = no such curve, though single readings can be large; an effect the other way counts as inactive or inconclusive.

How the values were obtained:
[1] = target: DNA repair nuclease/redox regulator APEX1 (Homo sapiens) (UniProt P27695); experiment: qHTS Validation Assay for Inhibitors of the Human Apurinic/apyrimidinic Endonuclease 1 (APE1) (AID 1705; also: potency is read from the fitted curve at half-maximal effect)
Summary of the method: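 Human APE1 was preincubated with compound for 15 min at room temperature, then 50 nM (final) THF-abasic double-stranded DNA substrate bearing 5'-TAMRA and 3'-BHQ-2 was added. Incision-driven fluorescence rise (ex 525/em 598 nm) was read kinetically.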

[2] = Counterscreen for APE1 Inhibitors: Fluorescent Dye Displacement Validation Assay (AID 1707); also: potency is read from the fitted curve at half-maximal effect
Summary of the method: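 Endpoint fluorescence read at 480 nm excitation / 540 nm emission; DNA-binding compounds lower signal by displacing 250 nM Thiazole Orange from 50 nM dsDNA containing a tetrahydrofuran abasic site, Tris-HCl pH7.5 buffer with NaCl and MgCl2.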

[3] = qHTS for differential inhibitors of proliferation of Plasmodium falciparum line 7G8 (AID 1815);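 also: parasite growth measured after three days of incubation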; also: potency is read from the fitted curve at half-maximal effect
[4] = qHTS for differential inhibitors of proliferation of Plasmodium falciparum line GB4 (AID 1816); details: Potency: Plasmodium falciparum GB4 proliferation inhibition;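 also: parasite growth measured after 72 h incubation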; also: potency is read from the fitted curve at half-maximal effect
[5] = qHTS for differential inhibitors of proliferation of Plasmodium falciparum line 3D7 (AID 1876); also: potency is read from the fitted curve at half-maximal effect
[6] = qHTS for differential inhibitors of proliferation of Plasmodium falciparum line W2 (AID 1883); details: Potency: Plasmodium falciparum W2 proliferation inhibition;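 also: parasites grown with compound for 72 h before lysis and staining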; also: potency is read from the fitted curve at half-maximal effect
[7] = qHTS for differential inhibitors of proliferation of Plasmodium falciparum line HB3 (AID 1886); details: Potency: Plasmodium falciparum HB3 proliferation inhibition;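 also: parasites grown with compound for 72 h before SYBR Green readout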; also: potency is read from the fitted curve at half-maximal effect
[8] = target: Ferritin light chain (Equus caballus) (UniProt P02791); experiment: qHTS Validation Assay for Identification of Novel General Anesthetics (AID 2323); also: series mostly up to about 77 µM
Summary of the method: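 Competitive displacement of profluorescent 1-aminoanthracene (1-AMA, 50% saturated solution in PBS) from 10 uM horse-spleen apoferritin. Compounds incubated 10 min at room temperature; fluorescence read at 380 nm excitation/535 nm emission, normalized to free 1-AMA and complex, fitted with four-parameter Hill equation.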

[9] = target: ATP-dependent DNA helicase Q1 (Homo sapiens) (UniProt P46063); experiment: qHTS Validation Assay for Inhibitors of RecQ-Like Dna Helicase 1 (RECQ1) (AID 2353)
Summary of the method: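 RECQ1T1 50 nM; forked duplex (20 bp + 30-nt ss tails) 200 nM, ATP 2 mM final; pH 8.0, 2 mM MgCl2, 2.5 ug/ml poly(dI-dC); 15 min compound preincubation; discontinuous kinetic read over 2 h at RT.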

[10] = target: RecQ-like DNA helicase BLM (Homo sapiens) (UniProt P54132); experiment: qHTS Validation Assay for Inhibitors of Bloom's syndrome helicase (BLM) (AID 2364)
Summary of the method: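 BLM 50 nM in 25 mM Tris-HCl pH 8.0, 5 mM NaCl, 2 mM MgCl2, 1 mM DTT, 0.01% Tween-20, 2.5 ug/ml poly(dI-dC); 15 min cpd preinc, RT. Start: 200 nM forked DNA + 2 mM ATP (final). TAMRA read, 2 reads 2 h apart.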

[11] = Cytometric Cell-Based qHTS for Inhibitors of the mTORC1 Signaling Pathway in MEF (Tsc2-/-, p53-/-) Cells (AID 2660);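 also: Tsc2 and p53 null MEFs carrying empty vector with compound for 24 h; percent of cells above a phospho-rpS6 to PI ratio cutoff in each well; series mostly up to about 38 µM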
Summary of the method: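 Cells are plated, treated with compound for 24 hrs at 37 degree Celsius, then fixed, blocked and immunostained for phospho-rpS6 Ser235/236. Propidium iodide counterstain follows. Per-well % positive cells is derived from the PI-normalized phospho-S6 signal.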

[12] = Validation screen for small molecules that induce DNA re-replication in MCF 10A normal breast cells (AID 463097); also: nearly all actives have a fitted effect of over 60% in size
Summary of the method: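 Readout: Hoechst nuclear fluorescence intensity, 405 ex / 500-530 em, by scanning plate imager; re-replication scored as increase in nuclei with elevated DNA content. Cells exposed to compound 48 hr, 37 C, 5% CO2 beforehand.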

[13] = target: Endonuclease 4 (Escherichia coli (strain K12)) (UniProt P0A6C1); experiment: Counterscreen for APE1 Inhibitors: qHTS Validation Assay for Inhibitors of Endonuclease IV (AID 1708); also: potency is read from the fitted curve at half-maximal effect
Summary of the method: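 Measured as reaction progress, the fluorescence gain between first and third kinetic reads after adding 50 nM TAMRA/BHQ-2 THF duplex to 2 nM enzyme preincubated 15 min with compound; 2 mM MgCl2, pH 7.5.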

[14] = qHTS for differential inhibitors of proliferation of Plasmodium falciparum line D10 (AID 1877);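 also: parasites grown with compound for 72 h before DNA staining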; also: potency is read from the fitted curve at half-maximal effect
[15] = qHTS for differential inhibitors of proliferation of Plasmodium falciparum line Dd2 (AID 1882); details: Potency: Plasmodium falciparum Dd2 proliferation inhibition; also: nearly all actives have a fitted effect of over 65% in size; also: potency is read from the fitted curve at half-maximal effect
Summary of the method: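 RBC culture, 0.3% parasitemia / 2.5% Hct final; cpd added by pin tool in DMSO; 72 h, 37 C, 5% CO2; lysis buffer + SYBR Green I, o/n RT dark; FI 485/535; norm. to artemisinin 0.29 uM and DMSO.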

[16] = High Content Imaging Cell-Based qHTS for Inhibitors of the mTORC1 Signaling Pathway in MEF (Tsc2-/-, p53-/-) Cells (AID 2666);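 also: percent of cells scored positive for phospho-rpS6 Ser235/236 immunostaining by imaging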
Summary of the method: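 Inhibition of rpS6 phosphorylation is measured by immunofluorescence imaging in empty-vector Tsc2-/-, p53-/- mouse embryonic fibroblasts after 24 hrs compound exposure at 37 degree Celsius. Results are reported as % positive cells per well.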

[17] = High Content Imaging Cell-Based qHTS for Inhibitors of the mTORC1 Signaling Pathway in MEF Cells (AID 2667); also: potency is read from the fitted curve at half-maximal effect
Summary of the method: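 Fixed-cell imaging of phospho-S6 (Ser235/236, Alexa-488) after 24 hrs of compound treatment at 37 degree Celsius. Signal was normalized to Hoechst, and thresholds from the highest and lowest wells split cells into % active versus % non-active.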

[18] = Cytometry Cell-Based qHTS for Inhibitors of the mTORC1 Signaling Pathway in MEF cells (AID 2668); also: potency is read from the fitted curve at half-maximal effect
Summary of the method: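 WT MEFs (Tsc2-/-, p53-/- stably re-expressing WT Tsc2) in DMEM + 10% FBS received compounds 24 hrs after plating, for 24 hrs at 37 degree Celsius. Fixed cells stained with Alexa-488 anti-phospho-rpS6 Ser235/236 and propidium iodide; laser-scanning cytometry read-out.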

[19] = qHTS Assay for Modulators of Human Peripheral Myelin Protein 22 (PMP22) Expression/Activity (AID 1967; active = well fitted curve in the direction sought with a large enough effect in the signal ratio; the % refers to the signal ratio; also: potency is read from the fitted curve at half-maximal effect)
Summary of the method: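 MSC80 mouse Schwann cells stably carrying Pmp22 promoter–green click beetle luciferase plus EF-alpha–red luciferase control were dosed for 24h at 37 °C. Dual-colour luminescence was filter-overlap corrected; %Activity came from green/red ratio versus untreated cells.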

Ferritin light chain (Equus caballus), sequence (P02791 2-175 limits assumed): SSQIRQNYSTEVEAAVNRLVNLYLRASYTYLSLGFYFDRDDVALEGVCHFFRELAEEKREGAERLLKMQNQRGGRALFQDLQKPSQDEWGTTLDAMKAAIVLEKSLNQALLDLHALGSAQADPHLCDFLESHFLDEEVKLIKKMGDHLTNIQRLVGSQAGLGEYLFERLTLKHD
RecQ-like DNA helicase BLM (Homo sapiens), sequence (P54132 whole entry, looked up): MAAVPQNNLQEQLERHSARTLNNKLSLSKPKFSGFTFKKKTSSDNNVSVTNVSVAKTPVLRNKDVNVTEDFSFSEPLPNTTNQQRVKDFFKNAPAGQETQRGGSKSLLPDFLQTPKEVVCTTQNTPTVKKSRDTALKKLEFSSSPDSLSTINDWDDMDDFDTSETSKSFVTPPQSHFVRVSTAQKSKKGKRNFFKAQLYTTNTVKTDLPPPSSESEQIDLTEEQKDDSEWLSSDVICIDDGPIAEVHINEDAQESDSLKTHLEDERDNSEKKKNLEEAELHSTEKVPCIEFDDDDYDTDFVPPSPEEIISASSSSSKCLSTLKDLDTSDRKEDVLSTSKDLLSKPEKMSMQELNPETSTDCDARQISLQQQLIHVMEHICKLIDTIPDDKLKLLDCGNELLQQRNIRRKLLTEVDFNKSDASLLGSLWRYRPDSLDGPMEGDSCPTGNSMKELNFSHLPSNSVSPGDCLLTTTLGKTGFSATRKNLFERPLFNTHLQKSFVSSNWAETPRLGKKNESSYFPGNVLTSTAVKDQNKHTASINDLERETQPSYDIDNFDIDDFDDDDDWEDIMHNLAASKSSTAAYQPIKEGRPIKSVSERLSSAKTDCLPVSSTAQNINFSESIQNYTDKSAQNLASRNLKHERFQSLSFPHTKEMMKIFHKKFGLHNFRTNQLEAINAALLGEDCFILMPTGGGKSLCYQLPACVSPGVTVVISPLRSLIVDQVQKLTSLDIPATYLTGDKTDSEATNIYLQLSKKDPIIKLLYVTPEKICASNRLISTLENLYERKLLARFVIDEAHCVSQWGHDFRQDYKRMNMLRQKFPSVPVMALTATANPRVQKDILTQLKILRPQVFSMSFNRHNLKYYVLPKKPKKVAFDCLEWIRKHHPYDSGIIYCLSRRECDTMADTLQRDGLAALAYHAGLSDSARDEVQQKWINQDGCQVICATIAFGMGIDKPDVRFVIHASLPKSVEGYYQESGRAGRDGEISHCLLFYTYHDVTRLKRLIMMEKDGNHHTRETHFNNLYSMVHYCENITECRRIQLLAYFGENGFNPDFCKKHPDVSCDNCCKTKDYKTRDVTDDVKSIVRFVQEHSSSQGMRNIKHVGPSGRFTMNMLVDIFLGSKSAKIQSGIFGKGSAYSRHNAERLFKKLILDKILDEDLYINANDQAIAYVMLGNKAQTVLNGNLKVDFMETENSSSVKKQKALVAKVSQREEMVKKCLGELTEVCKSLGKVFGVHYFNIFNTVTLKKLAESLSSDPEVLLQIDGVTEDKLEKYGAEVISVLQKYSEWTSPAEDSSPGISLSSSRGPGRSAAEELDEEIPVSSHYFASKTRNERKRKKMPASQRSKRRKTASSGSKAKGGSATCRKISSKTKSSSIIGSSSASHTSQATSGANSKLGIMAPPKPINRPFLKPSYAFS
ATP-dependent DNA helicase Q1 (Homo sapiens), sequence (P46063 whole entry, looked up): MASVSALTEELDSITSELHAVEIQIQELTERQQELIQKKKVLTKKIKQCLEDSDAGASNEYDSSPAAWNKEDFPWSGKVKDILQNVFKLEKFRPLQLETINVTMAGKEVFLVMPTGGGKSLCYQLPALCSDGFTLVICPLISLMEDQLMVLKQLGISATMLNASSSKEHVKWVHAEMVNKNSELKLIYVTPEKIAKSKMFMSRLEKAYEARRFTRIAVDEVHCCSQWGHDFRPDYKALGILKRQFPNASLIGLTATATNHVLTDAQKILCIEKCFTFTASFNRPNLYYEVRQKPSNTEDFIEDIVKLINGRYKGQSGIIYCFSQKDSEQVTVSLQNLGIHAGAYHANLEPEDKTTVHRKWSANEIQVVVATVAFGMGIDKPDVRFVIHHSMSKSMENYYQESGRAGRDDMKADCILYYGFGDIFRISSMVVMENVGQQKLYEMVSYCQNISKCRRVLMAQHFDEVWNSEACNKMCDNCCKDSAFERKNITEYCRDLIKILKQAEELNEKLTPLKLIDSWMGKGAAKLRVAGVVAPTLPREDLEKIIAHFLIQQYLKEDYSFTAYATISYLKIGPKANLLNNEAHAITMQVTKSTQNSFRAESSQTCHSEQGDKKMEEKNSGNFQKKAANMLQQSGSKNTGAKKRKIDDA
DNA repair nuclease/redox regulator APEX1 (Homo sapiens), sequence (P27695 whole entry, looked up): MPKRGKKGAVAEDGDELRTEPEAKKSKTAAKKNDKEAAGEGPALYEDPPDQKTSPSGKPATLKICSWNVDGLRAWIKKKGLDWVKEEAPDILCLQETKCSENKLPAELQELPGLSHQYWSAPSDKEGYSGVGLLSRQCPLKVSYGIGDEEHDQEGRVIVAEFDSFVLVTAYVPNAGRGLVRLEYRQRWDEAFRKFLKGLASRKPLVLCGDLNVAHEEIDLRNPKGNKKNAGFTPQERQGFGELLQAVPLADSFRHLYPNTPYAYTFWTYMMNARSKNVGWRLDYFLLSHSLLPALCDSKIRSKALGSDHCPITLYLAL

| SMILES | Potency [1] | Potency [2] | Potency [3] | Potency [4] | Potency [5] | Potency [6] | Potency [7] | Potency [8] | Potency [9] | Potency [10] | outcome [11] | Potency [12] | Potency [13] | Potency [14] | Potency [15] | Potency [16] | Potency [17] | Potency [18] | Potency [19] |
| --- | --- | --- | --- | --- | --- | --- | --- | --- | --- | --- | --- | --- | --- | --- | --- | --- | --- | --- | --- |
| CN(C)CCC=C1c2ccccc2C=Cc2ccccc21 | 4.47 µM (active) | inactive | 5.01 µM (active) | 11.2 µM (active) | 11.2 µM (active) | 5.01 µM (active) | 12.6 µM (active) | inactive | inactive | inactive | inactive | inactive | – | – | – | – | – | – | – |
| NC(CO)C(=O)NNCc1ccc(O)c(O)c1O (centres undefined) | inactive | inactive | – | inactive | inactive | – | inactive | – | inactive | inactive | inactive | inactive | inactive | inactive | inactive | inactive | – | – | – |
| CN1CCN(CCCN2c3ccccc3Sc3ccc(Cl)cc32)CC1 | inactive | inactive | 5.01 µM (active) | 10 µM (active) | 6.31 µM (active) | 4.47 µM (active) | 12.6 µM (active) | inactive | inactive | inactive | – | – | – | 12.6 µM (active) | 11.2 µM (active) | – | – | – | – |
| CC(C)NCC(O)COc1ccc(CCOCC2CC2)cc1 (centres undefined) | inactive | inactive | 10 µM (active) | – | inactive | 7.08 µM (active) | inactive | inactive | inactive | – | inactive | inactive | inactive | inactive | inactive | – | inactive | inactive | – |
| CCOC(=O)c1ncn2c1CN(C)C(=O)c1cc(F)ccc1-2 | inactive | inactive | inactive | inactive | inactive | inactive | inactive | – | inactive | – | inactive | inactive | – | inactive | inactive | – | inactive | inactive | – |
| C[C@](N)(Cc1ccc(O)c(O)c1)C(=O)O | 7.94 µM (active) | inactive | inactive | – | inactive | – | inactive | inactive | inactive | – | – | inactive | inactive | inactive | inactive | – | – | – | – |
| CC(C)NCC(O)c1ccc(O)c(O)c1 (centres undefined) | inactive | inactive | inactive | – | inactive | – | – | inactive | inactive | inactive | inactive | inactive | inactive | – | inactive | – | – | 13.1 µM (active) | – |
| Cc1ccc(C(=O)Nc2ccc(S(=O)(=O)O)c3cc(S(=O)(=O)O)cc(S(=O)(=O)O)c23)cc1NC(=O)c1cccc(NC(=O)Nc2cccc(C(=O)Nc3cc(C(=O)Nc4ccc(S(=O)(=O)O)c5cc(S(=O)(=O)O)cc(S(=O)(=O)O)c45)ccc3C)c2)c1 | 8.91 µM (active) | 4.47 µM (active) | – | – | – | 12.6 µM (active) | – | inactive | – | inactive | inactive | inactive | 4.47 µM (active) | – | – | inactive | inactive | inactive | – |
| CCCCc1oc2ccccc2c1C(=O)c1cc(I)c(OCCN(CC)CC)c(I)c1 | inactive | inactive | 2.82 µM (active) | 2.51 µM (active) | 2.82 µM (active) | 2.24 µM (active) | 3.98 µM (active) | – | inactive | – | inactive | – | – | 7.08 µM (active) | 6.31 µM (active) | – | 13.1 µM (active) | – | – |
| CC(C(=O)O)c1cccc(C(=O)c2ccccc2)c1 (centres undefined) | inactive | inactive | – | – | – | – | – | inactive | inactive | inactive | inactive | inactive | inactive | – | – | inactive | inactive | inactive | 23.9 µM (active) |
| O=C(CCCN1CCC(O)(c2ccc(Cl)cc2)CC1)c1ccc(F)cc1 | inactive | inactive | – | – | – | – | – | inactive | inactive | inactive | inactive | inactive | inactive | – | – | inactive | 23.3 µM (active) | – | – |
| Clc1ccc2c(c1)C(N1CCNCC1)=Nc1ccccc1O2 | inactive | inactive | 7.08 µM (active) | 5.62 µM (active) | – | 5.62 µM (active) | 11.2 µM (active) | – | inactive | inactive | – | inactive | – | – | 11.2 µM (active) | – | – | – | – |
| O=C(C1CCCCC1)N1CC(=O)N2CCc3ccccc3C2C1 (centres undefined) | inactive | inactive | – | – | – | 12.6 µM (active) | – | inactive | inactive | – | inactive | inactive | inactive | – | – | inactive | inactive | inactive | – |
| Clc1ccccc1C(c1ccccc1)(c1ccccc1)n1ccnc1 | inactive | inactive | 0.251 µM (active) | 0.316 µM (active) | 0.447 µM (active) | 0.355 µM (active) | 0.316 µM (active) | – | inactive | – | inactive | – | – | 0.631 µM (active) | 1.78 µM (active) | inactive | inactive | inactive | – |
| COc1ccccc1OCC(O)CN1CCN(CC(=O)Nc2c(C)cccc2C)CC1 (centres undefined) | inactive | inactive | – | – | inactive | – | inactive | inactive | inactive | – | inactive | inactive | inactive | inactive | inactive | inactive | inactive | inactive | – |
| CN1C(C(=O)Nc2ccccn2)=C(O)c2ccccc2S1(=O)=O | inactive | inactive | – | – | inactive | 10 µM (active) | inactive | inactive | inactive | – | inactive | inactive | inactive | inactive | inactive | inactive | inactive | inactive | – |
| Nc1nnc(-c2cccc(Cl)c2Cl)c(N)n1 | inactive | inactive | inactive | – | – | inactive | inactive | inactive | inactive | – | inactive | inactive | inactive | inactive | inactive | – | inactive | inactive | – |
| C[C@H]1c2cccc(O)c2C(O)=C2C(=O)[C@]3(O)C(O)=C(C(N)=O)C(=O)[C@@H](N(C)C)[C@@H]3[C@@H](O)[C@@H]21 | – | – | – | – | – | – | – | – | – | – | inactive | – | – | – | – | – | inactive | inactive | – |
| OCCN1CCN(CCCN2c3ccccc3Sc3ccc(C(F)(F)F)cc32)CC1 | inactive | inactive | – | – | – | – | – | – | inactive | inactive | – | – | – | – | – | – | – | – | – |
| CC(C)C(=O)Nc1ccc([N+](=O)[O-])c(C(F)(F)F)c1 | inactive | inactive | – | – | – | – | – | – | inactive | inactive | inactive | inactive | – | – | inactive | inactive | inactive | inactive | – |
